The text below walks through data of PubChem BioAssay AID651610 (Broad Institute, 2012).

Screen size: about 360,000 compounds; about 3,900 (1.1%) were called active.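 The calls were made as follows: active = mean replicate inhibition score of at least 50 and every replicate individually at or above 50; inconclusive = only one of the two criteria met; inactive = mean below 50 and not all replicates reaching 50.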 Many of the other results were omitted from the sample, so actives are more common in it than they were.

The inhibition is the relative decrease from the control value, in per cent.

This experiment can be described thus: inhibitors of HIV-1 Env-driven cell-cell fusion, primary screen, HeLa-JRFL effector, CEM21 target cells, luciferase (AID 651610).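 Also: 0% = plate neutral controls and 100% = maraviroc near 300 nM.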 Conditions: stronger effect = higher value; at 16.7 µM unless noted.
With `NCC[C@@H]1CC[C@@H](NC(=O)C2CCCC2)[C@H](CO)O1`, the inhibition is -16.5% (inactive).

In the case of `COc1ccc([C@@H]2[C@@H]3C(=O)N(C(C)(C)C)C(=O)[C@@H]3[C@]3(Cc4ccccc4)C(=O)N(c4cccc(Br)c4)C(=O)N23)cc1`, the inhibition is 33.2% [at 12.3 µM] (inactive). On to `Cc1noc(C)c1NC(=O)N(C)C[C@H]1Oc2ccc(NC(=O)Cn3cnnn3)cc2CC(=O)N([C@H](C)CO)C[C@@H]1C`, for which the inhibition is -12.7% (inactive). Regarding `CCNC(=O)N(CC)C[C@H]1N[C@@](CC)(C(=O)OC)[C@H]2C(=O)N(Cc3ccccc3)C(=O)[C@@H]12`, the inhibition is -2.99% [at 12.3 µM] (inactive). For the compound `OCCCNc1nccc(-c2cc(Nc3cccc(Cl)c3)ncn2)n1`, the inhibition is 95.7% [at 12.3 µM] (active). Turning to `C[C@H]1CN([C@@H](C)CO)C(=O)c2cccc(NS(=O)(=O)c3ccc(F)cc3)c2O[C@@H]1CN(C)CC1CC1`, the inhibition is -1.23% (inactive). To `C[C@H]1CN([C@@H](C)CO)S(=O)(=O)c2ccc(C3=CCCC3)cc2O[C@@H]1CN(C)Cc1ccccc1` belongs 18.3% (inactive).

As to `C[C@H](CO)N1C[C@H](C)[C@@H](CN(C)C(=O)c2ccccc2)OCCCC[C@H](C)Oc2ccc(NC(=O)c3ccccc3)cc2C1=O`, the inhibition was -52.7% (inactive).

Turning to `CCc1c(C)nc(SCC(=O)NC2CCCC2)[nH]c1=O`, the inhibition was -1.14% [at 12.3 µM] (inactive). As for `COc1cccc(C(=O)Nc2ccc3c(c2)C(=O)N(C)[C@@H]2CC[C@H](CC(=O)NCCCN4CCOCC4)O[C@H]2CO3)c1`, the inhibition was -4.21% (inactive). In the case of `COc1ccc(CC(N)c2csc(NC(=O)Cc3ccccc3)n2)cc1` (centres undefined), the inhibition was -13.2% [at 12.3 µM] (inactive). As for `COc1cccc(S(=O)(=O)Nc2ccc3c(c2)[C@@H]2C[C@@H](CC(=O)NC4CCCCC4)O[C@H](CO)[C@@H]2O3)c1`, the inhibition is -5.43% (inactive). To `CC(C)NC(=O)Nc1ccc2c(c1)C(=O)N([C@H](C)CO)C[C@H](C)[C@@H](CN(C)Cc1ccc(C(F)(F)F)cc1)OCCCC[C@@H](C)O2` belongs 76.6% [at 12.3 µM] (active). To `Cc1ccc(NS(=O)(=O)c2ccc(C(C)(C)C)cc2)cn1` belongs 3.22% [at 12.3 µM] (inactive); to `Cc1cccnc1C(NC(=O)C1CCN(Cc2ccc(Cl)c(Cl)c2)CC1)c1ccc(Cl)cc1` (centres undefined), 62.7% [at 12.3 µM] (active). With `COc1ccc(C(CCNCc2ccccc2F)c2ccc(F)cc2)cc1` (centres undefined), the inhibition is -1.51% [at 12.3 µM] (inactive).

As for `COc1cncc(-c2cnc3sc(NCCc4ccccn4)nn23)c1`, the inhibition is 61.5% [at 12.3 µM] (active). Consider `CC(C)NC(=O)N(C)C[C@H]1Oc2ccc(NS(=O)(=O)c3cn(C)cn3)cc2CC(=O)N([C@@H](C)CO)C[C@H]1C`, for which the inhibition was -7.65% (inactive).

With `COc1ccc(Cl)cc1NC(=O)CN(C)C(=O)CCCc1c[nH]c2ccccc12`, the inhibition is 75.6% [at 12.3 µM] (active). On to `CN1C(=O)c2cc(NS(=O)(=O)CC(F)(F)F)ccc2OC[C@H]2O[C@@H](CC(=O)NCc3ccc(Cl)c(Cl)c3)CC[C@@H]21`, for which the inhibition was -8.14% (inactive). Regarding `COc1ccc(N(CC(=O)Nc2cccc3ccccc23)S(C)(=O)=O)c(OC)c1`, the inhibition was 4.71% [at 12.3 µM] (inactive). Turning to `CC(C)OC(=O)c1sc2nc3c(cc2c1N)C(=O)CCC3`, the inhibition is -187% [at 12.3 µM] (inactive).

In the case of `Fc1ccc(N2N=C(c3cccs3)CC2c2ccco2)c(F)c1` (centres undefined), the inhibition was 55.9% [at 12.3 µM] (active). The figure for `Cc1noc(C)c1NC(=O)Nc1cccc2c1O[C@@H](CN(C)CC1CCCCC1)[C@H](C)CN([C@@H](C)CO)C2=O` is -120% (inactive); for `COc1ccc(S(=O)(=O)Nc2ccc3c(c2)C(=O)N([C@H](C)CO)C[C@@H](C)[C@@H](CN(C)CC2CCCCC2)OCCCC[C@@H](C)O3)cc1` it is -26.3% (inactive); for `O=C(C[C@H]1C[C@@H]2c3cc(NC(=O)C4CCC4)ccc3O[C@@H]2[C@H](CO)O1)NCCN1CCCCC1` it is 16.8% (inactive).

For the compound `Cc1cccc(N2C(=O)N3[C@H](c4ccc(F)cc4)[C@@H]4C(=O)N(C5CCCCC5)C(=O)[C@@H]4[C@]3(Cc3ccccc3)C2=O)c1`, the inhibition was 55.1% [at 12.3 µM] (active).

On to `CN1C(=O)c2cc(NC(=O)c3ccc4c(c3)OCO4)ccc2OC[C@@H]2O[C@H](CC(=O)O)CC[C@H]21`, for which the inhibition was -18.9% (inactive). The figure for `C[C@@H]1CCCCO[C@@H](CN(C)Cc2ccc(C(F)(F)F)cc2)[C@@H](C)CN([C@H](C)CO)C(=O)c2cc(NC(=O)Nc3ccccc3)ccc2O1` is 9.84% (inactive); for `O=C(Cc1ccncc1)Nc1ccc2c(c1)[C@@H]1C[C@H](CC(=O)N3CCCCC3)O[C@H](CO)[C@@H]1O2` it is 9.17% (inactive); for `CCCC(=O)Nc1ccc2c(c1)OC[C@@H](C)N(CC1CCOCC1)C[C@H](C)[C@H](OC)CN(C)C2=O` it is -7.57% (inactive). To `CO[C@@H]1CN(C)C(=O)c2cc(NC(C)=O)ccc2OC[C@H](C)N(C(=O)CC2CC2)C[C@@H]1C` belongs -18.3% (inactive); to `CN(C)C(=O)C[C@H]1C[C@H]2c3cc(NC(=O)Nc4ccccc4F)ccc3O[C@H]2[C@@H](CO)O1`, 1.88% (inactive); to `CC(C)CC(COCc1ccc(Cl)cc1)N1CCN(C(=O)c2ccc(C(F)(F)F)cc2)CCC1=O` (centres undefined), 65.7% [at 12.3 µM] (active). The figure for `CC1CCN(C(=O)c2cccc(S(=O)(=O)N3CCCc4ccccc43)c2)CC1` is 39.9% [at 12.3 µM] (inactive).

Turning to `CCOC(=O)C1=C(c2ccccc2)NC(=O)NC1c1cc(OCC)c(O)c([N+](=O)[O-])c1` (centres undefined), the inhibition was -15.8% [at 12.3 µM] (inactive). To `C=CC1=CCN(S(=O)(=O)C(C)(C)C)[C@@H]1CCO` belongs 21.3% [at 12.3 µM] (inactive). The figure for `COc1ccc(CCNC(=O)CSc2nc(-c3ccc(OC)c(OC)c3)ccc2C#N)cc1` is 4.49% [at 12.3 µM] (inactive). To `CC1(C)OC(=O)C2=C(CC(CCc3ccccc3)OC2c2ccc(Cl)cc2)O1` (centres undefined) belongs -17.2% [at 12.3 µM] (inactive). Regarding `COc1cccc(S(=O)(=O)N[C@H]2CC[C@@H](CCN)O[C@H]2CO)c1`, the inhibition was -38.7% (inactive). For the compound `CC1CCN(C(=O)c2ncn3c2C(=O)N[C@@H](C)C3)CC1`, the inhibition was 131% [at 12.3 µM] (active). To `COc1ccc(S(=O)(=O)N2CCOCC2)cc1NC(=O)COc1ccccc1` belongs -4.29% [at 12.3 µM] (inactive).

`O=C(Cc1ccc(-n2c(=O)c3sccc3n(Cc3ccc(F)cc3)c2=O)cc1)NCc1ccco1`: the inhibition is 0.234% [at 12.3 µM] (inactive).

Consider `Cc1ccc(F)cc1S(=O)(=O)N[C@@H]1CCN(Cc2ccc(-c3ccccc3)cc2)C1`, for which the inhibition was -7.12% (inactive). On to `c1ccc2c(c1)OCC(CNc1ncnc3nc[nH]c13)O2` (centres undefined), for which the inhibition is 72.9% [at 12.3 µM] (active). The figure for `COc1ccccc1C(=O)COC(=O)CNS(=O)(=O)c1ccc(NC(C)=O)cc1` is -8.08% [at 12.3 µM] (inactive).

For the compound `CC(=O)c1ccc(S(=O)(=O)N2CCN(C(=O)/C=C/c3ccc4ccccc4n3)CC2)cc1`, the inhibition was 21.1% [at 12.3 µM] (inactive). The figure for `CN1C(=O)c2cc(NC(=O)Cc3cccs3)ccc2OC[C@@H]2O[C@@H](CC(=O)N[C@@H]3CCN(Cc4ccccc4)C3)CC[C@H]21` is -14% (inactive); for `NC(=O)c1sc2nc3c(c(-c4ccccc4)c2c1N)CCC3` it is 103% [at 12.3 µM] (active). To `COc1cc(/C=C(/NC(=O)c2ccc(Cl)cc2Cl)C(=O)O)cc(OC)c1OC` belongs 4.88% [at 12.3 µM] (inactive). The figure for `CN(CC(=O)NCc1cccnc1)S(=O)(=O)c1cc(Cl)ccc1Cl` is 2.11% [at 12.3 µM] (inactive); for `O=C(N[C@@H]1CC[C@H](CCn2cc(-c3ccccn3)nn2)O[C@@H]1CO)c1ccccc1` it is 12.1% (inactive).

For `CCCCn1c(SCc2ncc(-c3ccccc3)o2)nc2cc(S(N)(=O)=O)ccc21`, the inhibition is 32.4% [at 12.3 µM] (active). Regarding `Cc1cc(NC(=O)c2ccco2)c(=O)n(Cc2c(F)cccc2Cl)c1`, the inhibition was -1.03% [at 12.3 µM] (inactive).

In the case of `O=C(c1ccc(C(F)(F)F)cc1)N1CCC(=O)N([C@H](COCc2ccccc2)Cc2ccccc2)CC1`, the inhibition is -5.07% [at 12.3 µM] (inactive). With `COc1ccc(C(C)(C)C)cc1NC(=O)CN(C)C1=NS(=O)(=O)c2ccccc21`, the inhibition is 64.3% [at 12.3 µM] (active). To `C[C@@H]1CN([C@@H](C)CO)C(=O)c2cccc(NC(=O)c3ccc(-c4nccs4)cc3)c2O[C@H]1CN(C)Cc1ccc(Cl)c(Cl)c1` belongs 38.1% (inactive). To `Cc1noc(C)c1S(=O)(=O)N(C)C[C@@H]1OCCCC[C@@H](C)Oc2ccc(NC(=O)c3ccccc3)cc2C(=O)N([C@H](C)CO)C[C@H]1C` belongs -129% (inactive); to `Cc1ccc(S(=O)(=O)NCCC(=O)OCC(=O)N(C)c2ccccc2)cc1`, -4.53% [at 12.3 µM] (inactive). To `COc1ccccc1CNC(=O)CCCN1C(=O)NC2(CCCC2)C1=O` belongs 2.68% [at 12.3 µM] (inactive). On to `Cc1ccc(C(c2nnnn2CS(=O)(=O)c2ccc(C)cc2)N2CCC(C)CC2)cc1` (centres undefined), for which the inhibition was 53.3% [at 12.3 µM] (inactive). The figure for `C/C(=N/NC(=O)c1ccncc1)c1ccc2c(c1)OCO2` is -13.1% [at 12.3 µM] (inactive); for `O=C(C[C@H]1C[C@H]2c3cc(NS(=O)(=O)c4ccc(F)cc4)ccc3O[C@H]2[C@H](CO)O1)NCc1cc(F)ccc1F` it is -74.8% [at 12.3 µM] (inactive); for `COc1ccc2c3c(n(C)c2c1)[C@@H](CO)N(C(C)=O)CC31CCN(C(=O)C2CC2)CC1` it is 3.46% (inactive).
